PubChem BioAssay (EPA / NIEHS)
Several values for one entry are separate records, joined by “and”; a condition that tells them apart may be missing. Equal entries are not always repeated. Some compounds were tested as several samples or in several runs, with calls that do not always agree. Activity calls are given as the source filed them. The calls were made as follows: active = hit-call score of the fitted dose curve at least 0.9, where 1 is the maximum; inactive = score below 0.9.

read-out: Interleukin-1 alpha (IL1a), IL1A (gene 3552); assay: BSK_BF4T_IL1a: BioMAP Diversity Plus: BF4T Assay for Interleukin-1 alpha (IL1a) Biomarker Activity (AID 2284264); conditions: primary human bronchial epithelial cells with fibroblasts
Description: BSK_BF4T is a cell-based, multiplexed-readout assay that uses bronchial epithelial cells and dermal fibroblasts, a human vascular primary cell, with measurements taken at 24 hours after chemical dosing in a microplate: 96-well plate.BSK_BF4T_IL1a is an assay component measured in the BSK_BF4T assay. It measures IL-1a antibody related to regulation of gene expression using ELISA technology.Data from the assay component BSK_BF4T_IL1a was analyzed at the endpoint, BSK_BF4T_IL1a, in the positive analysis fitting direction relative to DMSO as the negative control and baseline of activity. Using a type of binding reporter, gain or loss-of-signal activity can be used to understand protein changes. To generalize the intended target to other relatable targets, this assay endpoint is annotated to the 'cytokine' intended target family, where the subfamily is 'interleukins'.
The levels of cell surface (or secreted, indicated by the prefix "s") biomarker endpoints were measured by ELISA. Overt cytotoxicity to cells in confluent adherent cultures (all systems other than the BT system) was assessed by measuring total protein levels using sulforhodamine B (SRB) staining in parallel cultures at the time of biomarker measurements, indicated as SRB endpoints. For proliferation assays for adherent cell types, individual cell types are cultured at sub-confluence and relative cell numbers quantified by SRB staining at time points optimized for each system (48 h: 3C and CASM3C systems; 72 h: BT and HDF3CGF systems; 96 h: SAg system). SRB was performed by staining cells with 0.1% SRB after fixation with 10% TCA and reading wells at 560 nm.Viability and proliferation of PBMC (T cells) was quantified by Alamar Blue reduction for the SAg and BT systems. For PBMC viability (referred to as PBMC Cytotoxicity within the assay endpoint names), cells were plated (75,000/well in a 96-well plate) and then chemical samples added for 1 h before addition of activators, SEB and TSST-1 (20 ng/mL final concentration each). Cells were incubated for 90 h. Then, Alamar Blue (20 uL/well) (Invitrogen, Cat DAL1100) was added for 6 h, and the plates were read with a fluorescence microplate reader at 546/580 nm (excitation/emission). For PBMC proliferation, cells were plated and activated as above but incubated for only 16 h prior to addition of Alamar Blue. Plates were read after 6 h.

| Compound | outcome | AC50 |
| --- | --- | --- |
| O=C(F)C1(F)C(F)(F)C(F)(F)C(F)(F)C(F)(F)C1(F)F | inactive |  |
| O=S(=O)(O)CCC(F)(F)C(F)(F)C(F)(F)C(F)(F)F | inactive |  |
| O=S(=O)(Cl)C(F)(F)C(F)(F)C(F)(F)C(F)(F)C(F)(F)C(F)(F)C(F)(F)C(F)(F)F | inactive | 46.3 µM (active) |
| NCC(F)(F)C(F)(F)C(F)(F)C(F)(F)C(F)(F)C(F)(F)C(F)(F)C(F)(F)F | inactive |  |
| O=C(Cl)C(F)(F)C(F)(F)C(F)(F)C(F)(F)C(F)(F)C(F)(F)C(F)(F)F | inactive |  |
| O=C(O)C(F)(F)C(F)(F)C(F)(F)C(F)(F)C(F)(F)C(F)(F)C(F)F | inactive |  |
| OCC(O)CC(F)(F)C(F)(F)C(F)(F)C(F)(F)F (stereo not given) | inactive |  |
| OCCCC(F)(F)C(F)(F)C(F)(F)C(F)(F)C(F)(F)C(F)(F)C(F)(F)C(F)(F)F |  | 46.4 µM (active) and 45.7 µM (active) |
| OCC(F)(F)C(F)(F)C(F)(F)C(F)(F)C(F)(F)C(F)(F)C(F)(F)C(F)(F)CO | inactive |  |
| NC(=O)C(F)(F)C(F)(F)C(F)(F)C(F)(F)C(N)=O | inactive |  |
| FC(F)(F)C(F)(F)C(F)(F)CC1CO1 (stereo not given) | inactive |  |
| O=S(=O)(O)CCC(F)(F)C(F)(F)C(F)(F)C(F)(F)C(F)(F)C(F)(F)C(F)(F)C(F)(F)F | inactive |  |
| CN(C(=O)C(F)(F)C(F)(F)C(F)(F)F)[Si](C)(C)C | inactive |  |
| CNS(=O)(=O)C(F)(F)C(F)(F)C(F)(F)C(F)(F)C(F)(F)C(F)(F)C(F)(F)C(F)(F)F | inactive |  |
| C=C(C)C(=O)OCC(F)(F)C(F)(F)C(F)(F)C(F)F | inactive |  |
| C[Si](Cl)(Cl)CCC(F)(F)C(F)(F)C(F)(F)C(F)(F)C(F)(F)C(F)(F)F | inactive |  |
| C=CC(=O)OCC(F)(F)C(F)(F)C(F)(F)COC(=O)C=C |  | 40.5 µM (active) and 41.3 µM (active) |
| OCCCCC(F)(F)C(F)(F)C(F)(F)C(F)(F)F | inactive |  |
| FC(F)(F)C(F)(F)C(F)(F)C(F)(F)C(F)(F)C(F)(F)CC[Si](Cl)(Cl)Cl | inactive |  |
| OCC(F)(F)C(F)(F)C(F)(F)CO | inactive |  |

| Compound | outcome | AC50 |
| --- | --- | --- |
| NC(=O)C(F)(F)C(F)(F)C(F)(F)C(F)(F)C(F)(F)C(F)(F)C(F)(F)F | inactive |  |
| O=C(O)C(F)(F)C(F)(F)C(F)(F)C(=O)O | inactive |  |
| CO[Si](C)(CCC(F)(F)C(F)(F)C(F)(F)C(F)(F)C(F)(F)C(F)(F)F)OC | inactive |  |
| C=CC(=O)OCCC(F)(F)C(F)(F)C(F)(F)C(F)(F)F | inactive |  |
| OCC(O)CC(F)(F)C(F)(F)C(F)(F)C(F)(F)C(F)(F)C(F)(F)C(F)(F)C(F)(F)F (stereo not given) | inactive |  |
| O=C(O)CCC(F)(F)C(F)(F)C(F)(F)F | inactive |  |
| NC(=O)C(F)(F)C(F)(F)C(F)(F)C(F)F | inactive |  |
| FC(F)(F)C(F)(F)C(F)(F)C(F)(F)C(F)(F)C(F)(F)C(F)(F)CCI | inactive |  |
| COC(F)(C(F)F)C(F)(F)F (stereo not given) | inactive |  |
| CCOC(=O)CC(=O)C(F)(F)C(F)(F)F | inactive |  |
| O=C(O)C(F)(F)C(F)(F)C(F)(F)OC(F)(C(F)(F)F)C(F)(F)F | inactive |  |
| NCC(F)(F)C(F)(F)C(F)(F)C(F)(F)C(F)(F)C(F)(F)F | inactive |  |
| OCC(F)(F)C(F)(F)C(F)(F)C(F)(F)C(F)(F)C(F)(F)CO | inactive |  |
| NS(=O)(=O)C(F)(F)C(F)(F)C(F)(F)C(F)(F)C(F)(F)C(F)(F)F | inactive |  |
| NC(=O)C(F)(F)C(F)(F)C(F)(F)F | inactive |  |
| O=C(O)C(F)(F)C(F)(F)C(F)(F)OC(F)(F)F | inactive |  |
| OC(O)C(F)(F)C(F)(F)F | inactive |  |
| O=C(O)C(F)(F)OC(F)(F)C(F)(F)OC(F)(F)C(F)(F)OC(F)(F)F | inactive |  |
| CCN(CCO)S(=O)(=O)C(F)(F)C(F)(F)C(F)(F)C(F)(F)C(F)(F)C(F)(F)C(F)(F)C(F)(F)F | inactive |  |
